# Measurements: PubChem BioAssay (EPA / NIEHS)
# “And” between values parts separate entries of the source, which are not always exact repeats. Identical values can stand only once. Inconclusive results are not listed. The source made the active and inactive calls. How the source made its calls, unless noted: active means hit-call score of the fitted dose curve at least 0.9, where 1 is the maximum; inconclusive means response in the unintended direction; inactive means score below 0.9.
# Legend:
# [1] = biological target: human Peripheral-type Benzodiazepine Receptor (PBR), TSPO (gene 706) (UniProt P30536); assay: NVS_MP_hPBR: NovaScreen (NVS) Membrane Protein Assay for human Peripheral-type Benzodiazepine Receptor (PBR) (AID 2283331);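 further: hits reduce radioligand binding relative to DMSO baseline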
# Method in brief: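 Cell-free binding to human colonic membrane preparations measured by filter-based scintillation counting after 1 h. Compounds first run at 25 uM in duplicate, then concentration series for actives; signal loss against DMSO baseline.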
# [2] = biological target: rat Peripheral-type Benzodiazepine Receptor (PBR), Tspo (gene 24230) (UniProt P16257); assay: NVS_MP_rPBR: NovaScreen (NVS) Membrane Protein Assay for rat Peripheral-type Benzodiazepine Receptor (PBR) (AID 2283335)
# Method in brief: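 Single-concentration duplicate screening at 25 uM preceded concentration-series retesting of actives. Binding of a specific radioligand to rat kidney membrane PBR was read by filtration radiodetection after 1 h, with plate-wise positive and negative controls.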
# [3] = biological target: Peroxisome proliferator-activated receptor gamma (Homo sapiens) (UniProt P37231); assay: NVS_NR_hPPARg: NovaScreen (NVS) Nuclear Receptor Binding Assay for human Peroxisome Proliferator-activated Receptor gamma (PPARg) (AID 2283370)
# Method in brief: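 Extracted receptor protein, cell-free; compound incubated 2 h then fluorescence polarization read. Baseline: DMSO. Actives from 25 uM duplicate screen re-run across concentrations.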
# [4] = biological target: human Ephrin type-A Receptor 1 (EphA1), EPHA1 (gene 2041) (UniProt P21709); assay: NVS_ENZ_hEphA1: NovaScreen (NVS) Enzymatic Assay for human Ephrin type-A Receptor 1 (EphA1) (AID 2283158);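 further: activity is signal loss versus DMSO meaning EphA1 kinase inhibition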
# Method in brief: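 Here the EphA1 protein is recombinant and the substrate fluorescent, with electrophoretic separation before fluorescence detection at 1 hour. Signal loss against DMSO defines activity; plate controls included; follow-up concentration series reach 50 uM.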
# [5] = biological target: human Phosphodiesterase 10 (PDE10), PDE10A (gene 10846) (UniProt Q9Y233); assay: NVS_ENZ_hPDE10: NovaScreen (NVS) Enzymatic Assay for human Phosphodiesterase 10 (PDE10) (AID 2283195)
# Method in brief: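 Fluorescence readout after mobility-shift separation of substrate and product, 1 h reaction with recombinant human enzyme. Single-concentration duplicates at 25 uM, then concentration-response up to 50 uM for chemicals reaching threshold; DMSO baseline.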
# [6] = biological target: Androgen receptor (Homo sapiens) (UniProt P10275); assay: ATG_AR_TRANS: Attagene TRANS-FACTORIAL HepG2 Assay for human Androgen Receptor (AR) (AID 2282973); details: HepG2 Attagene TRANS-FACTORIAL AR reporter transcription
# Method in brief: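 Chimeric nuclear receptor–Gal4 activity was assessed in human HepG2 hepatocytes after 24 h chemical dosing. Induced reporter mRNA was detected via labelled RT-PCR fragments on capillary electrophoresis, and gain of signal was analysed against DMSO.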
# [7] = CEETOX_H295R_11DCORT: CeeTox H295R High-throughput Steroidogenesis Assay for 11-Deoxycortisol (11DCORT) (AID 2283432; active means hit-call score of the fitted dose curve at least 0.9, where 1 is the maximum; inactive means score below 0.9;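 on AC50: 11-deoxycortisol secreted into the medium measured by LC-MS/MS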); details: actives raise or lower the signal
# Method in brief: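 Human adrenal H295R cells were prestimulated with 10 uM forskolin for 48 h, then exposed to test chemical (0.1% DMSO final) for 48 h. Medium 11-deoxycortisol was quantified by MTBE extraction and HPLC-MS/MS; bidirectional fitting relative to DMSO.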
# [8] = CEETOX_H295R_OHPREG: CeeTox H295R High-throughput Steroidogenesis Assay for OH-Pregnenolone (OHPREG) (AID 2283434; active means hit-call score of the fitted dose curve at least 0.9, where 1 is the maximum; inactive means score below 0.9); details: actives raise or lower the signal
# Method in brief: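 Secreted 17alpha-hydroxypregnenolone measured by HPLC-MS/MS after liquid-liquid extraction. Human adrenal H295R cells received 48 h forskolin (10 uM) stimulation before 48 h chemical exposure at 0.1% final DMSO; MTT viability in same wells; bidirectional fit against DMSO.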
# [9] = CEETOX_H295R_OHPROG: CeeTox H295R High-throughput Steroidogenesis Assay for OH-Progesterone (OHPROG) (AID 2283435; active means hit-call score of the fitted dose curve at least 0.9, where 1 is the maximum; inactive means score below 0.9;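 on AC50: 17alpha-hydroxyprogesterone secreted into medium measured by HPLC-MS/MS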); details: actives raise or lower the signal
# Method in brief: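 HPLC-MS/MS quantification of 17alpha-hydroxyprogesterone secreted by H295R cells after 48 h chemical exposure, following 48 h 10 uM forskolin prestimulation. Gain or loss of signal fitted relative to DMSO. Viability checked by MTT in the same wells.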
# [10] = CEETOX_H295R_CORTIC: CeeTox H295R High-throughput Steroidogenesis Assay for Corticosterone (CORTIC) (AID 2283437; active means hit-call score of the fitted dose curve at least 0.9, where 1 is the maximum; inactive means score below 0.9); details: actives raise or lower the signal
# Method in brief: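 Medium corticosterone was quantified by tandem mass spectrometry following 48 hours of chemical exposure (0.1% DMSO) in human H295R cells previously stimulated 48 hours with 10 uM forskolin. Viability checked by MTT; chemicals diluted and retested when viability fell below 70%.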
# [11] = CEETOX_H295R_CORTISOL: CeeTox H295R High-throughput Steroidogenesis Assay for Cortisol (AID 2283438; active means hit-call score of the fitted dose curve at least 0.9, where 1 is the maximum; inactive means score below 0.9;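 further: cortisol secreted into medium quantified by LC-MS/MS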); details: actives raise or lower the signal
# Method in brief: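 Read-out: cortisol in culture medium by reverse-phase C18 HPLC with ESI-positive tandem MS, after MTBE liquid-liquid extraction. Cells: human adrenal H295R, forskolin-primed (10 uM, 48 h) before 48 h chemical exposure in 0.1% DMSO.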
# [12] = CEETOX_H295R_DOC: CeeTox H295R High-throughput Steroidogenesis Assay for DOC (AID 2283439; active means hit-call score of the fitted dose curve at least 0.9, where 1 is the maximum; inactive means score below 0.9); details: actives raise or lower the signal
# Method in brief: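 Human adrenocortical H295R cells, passages up to 10, received 10 uM forskolin for 48 h before chemical addition. After another 48 h exposure in 0.1% DMSO, secreted DOC was measured by LC-MS/MS, with gain or loss fitted against DMSO controls.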
# [13] = CCTE_Simmons_CellTiterGLO_HEK293T: Viability Assessment in CCTE's Assays for Thyroperoxidase (TPO) Inhibition, Simmons Lab (AID 2283665);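 on AC50: cells exposed to compound for 24 h before readout; actives reduce ATP signal below DMSO vehicle meaning cytotoxicity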
# Method in brief: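 Luminescent ATP readout (CellTiter-Glo, 20 min at room temperature) after 24 hr exposure of HEK293T cells to 5 nM–87.5 uM final compound; signal loss relative to DMSO vehicle indicated cytotoxicity; dichlone titrated as positive control.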
# [14] = system: Sodium/Iodide Symporter (NIS), SLC5A5 (gene 6528); assay: CPHEA_Stoker_NIS_Inhibition_RAIU: CPHEA's Radioactive Iodide Uptake (RAIU) Assay for Sodium/Iodide Symporter (NIS) Inhibition, Stoker and Laws Labs (AID 2283841)
# Method in brief: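 Iodide uptake read as CPM of intracellular 125I (final 329 pM) after 2 h room-temperature exposure in HEPES-buffered HBSS, pH 7.4. Human NIS-expressing HEK293T cells; six concentrations 0.001–100 uM, 0.5% DMSO, normalised to DMSO wells.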
# [15] = CPHEA_Stoker_NIS_Cytotoxicity: Cytotoxicity Assessment for CPHEA's Radioactive Iodide Uptake (RAIU) Assay for Sodium/Iodide Symporter (NIS) Inhibition, Stoker and Laws Labs (AID 2283897)
# Method in brief: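 CellTiter-Glo ATP luminescence gauged viability in HEK293T cells expressing human NIS after 2 h chemical exposure. Concentrations ran 0.001–100 uM in 0.5% DMSO; DMSO served as baseline for the loss-of-signal fit.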
# [16] = CCTE_Deisenroth_AIME_384WELL_CTox_Active: Cytotoxicity Assessment (CTOX) in CCTE's 384-well Estrogen Receptor Transactivation Assay with AIME metabolic competence (metabolism positive), Deisenroth Lab (AID 2284037);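 further: chemicals first conditioned 2 h by alginate-bound induced rat liver S9 before cells; activity means signal loss indicating cell death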
# Method in brief: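 Cytotoxicity in VM7Luc4E2 breast cells, 24 hour, measured as protease-substrate fluorescence loss, after 2-hour metabolic conditioning with induced rat hepatic S9 in alginate microspheres. Concentrations 0.002 - 200 uM, 10 points, bidirectional fitting.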
# [17] = CCTE_Deisenroth_AIME_384WELL_CTox_Inactive: Cytotoxicity Assessment (CTOX) in CCTE's 384-well Estrogen Receptor Transactivation Assay without AIME metabolic competence (metabolism negative), Deisenroth Lab (AID 2284039);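 further: cell viability via live-cell protease substrate cleaved to fluorescent probe; cells exposed 24 h to medium preincubated 2 h with alginate-water beads without S9; loss of fluorescence signal means loss of viability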
# Method in brief: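 Fluorescent protease-substrate viability readout after 24 h exposure of VM7Luc4E2 cells to conditioned medium. Chemicals (0.002–200 uM) first sat 2 h over alginate-water beads, no S9. Data fitted bidirectionally, loss of signal meaning viability loss.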
# [18] = biological target: Bile acid receptor (Homo sapiens) (UniProt Q96RI1); assay: OT_FXR_FXRSRC1_0480: Odyssey Thera (OT) 8-hour HEK293T Protein-Complementation Assay for Farnesoid X receptor/SRC-1 Co-activator (AID 2283383)
# Method in brief: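 Fluorescence intensity read-out, 8 h post-dose, HEK293T protein-fragment complementation; FXR bait and SRC-1 prey each linked to reporter fragments. Activity scored as signal increase over DMSO negative control.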
# [19] = biological target: Bile acid receptor (Homo sapiens) (UniProt Q96RI1); assay: OT_FXR_FXRSRC1_1440: Odyssey Thera (OT) 24-hour HEK293T Protein-Complementation Assay for Farnesoid X receptor/SRC-1 Co-activator (AID 2283384)
# Method in brief: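 Fluorescence readout, 24 h post-dose, HEK293T; FXR and SRC-1 fused to complementary reporter fragments, association reconstitutes signal. Positive-direction fit vs DMSO baseline.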
# [20] = CCTE_Padilla_ZF_Score.General: CCTE's 144 Hour Post-fertilization zebrafish Assay Score for General Malformation, Padilla Lab (AID 2284411; active means hit-call score of the fitted dose curve at least 0.9, where 1 is the maximum; inactive means score below 0.9)
# Method in brief: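 Malformation, death and hatching were scored at 6 dpf by two blinded observers under a stereo microscope. Embryos were dosed singly from 6-8 hpf in sealed plates of 10% Hanks' at 26C and rinsed on 5 dpf; DMSO baseline.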
# Sequence of Androgen receptor (Homo sapiens) (P10275 whole entry, looked up, the tested form may be a part): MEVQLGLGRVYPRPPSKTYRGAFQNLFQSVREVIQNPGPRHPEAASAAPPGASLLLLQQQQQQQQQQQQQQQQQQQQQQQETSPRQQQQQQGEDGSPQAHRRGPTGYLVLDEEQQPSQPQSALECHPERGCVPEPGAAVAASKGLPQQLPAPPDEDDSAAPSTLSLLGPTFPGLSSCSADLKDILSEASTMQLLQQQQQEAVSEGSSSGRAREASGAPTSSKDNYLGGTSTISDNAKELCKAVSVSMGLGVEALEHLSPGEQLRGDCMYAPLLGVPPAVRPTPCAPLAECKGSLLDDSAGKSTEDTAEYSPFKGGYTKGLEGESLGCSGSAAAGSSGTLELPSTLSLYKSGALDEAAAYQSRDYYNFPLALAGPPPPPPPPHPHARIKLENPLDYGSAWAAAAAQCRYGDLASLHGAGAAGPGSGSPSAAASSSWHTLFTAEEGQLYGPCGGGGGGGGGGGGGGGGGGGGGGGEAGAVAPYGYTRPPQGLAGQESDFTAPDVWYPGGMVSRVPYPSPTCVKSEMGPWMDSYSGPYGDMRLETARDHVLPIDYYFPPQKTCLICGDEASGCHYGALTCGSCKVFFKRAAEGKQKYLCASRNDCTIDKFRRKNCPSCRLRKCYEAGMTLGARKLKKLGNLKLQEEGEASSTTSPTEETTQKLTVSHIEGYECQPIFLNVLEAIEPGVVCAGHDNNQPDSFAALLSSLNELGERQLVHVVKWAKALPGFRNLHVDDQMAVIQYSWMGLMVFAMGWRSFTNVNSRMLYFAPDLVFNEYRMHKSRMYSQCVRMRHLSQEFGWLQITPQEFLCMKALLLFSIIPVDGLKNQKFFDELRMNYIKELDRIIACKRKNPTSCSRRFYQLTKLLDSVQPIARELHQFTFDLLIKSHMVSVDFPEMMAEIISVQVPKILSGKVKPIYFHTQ
# Sequence of Peroxisome proliferator-activated receptor gamma (Homo sapiens) (P37231 whole entry, looked up): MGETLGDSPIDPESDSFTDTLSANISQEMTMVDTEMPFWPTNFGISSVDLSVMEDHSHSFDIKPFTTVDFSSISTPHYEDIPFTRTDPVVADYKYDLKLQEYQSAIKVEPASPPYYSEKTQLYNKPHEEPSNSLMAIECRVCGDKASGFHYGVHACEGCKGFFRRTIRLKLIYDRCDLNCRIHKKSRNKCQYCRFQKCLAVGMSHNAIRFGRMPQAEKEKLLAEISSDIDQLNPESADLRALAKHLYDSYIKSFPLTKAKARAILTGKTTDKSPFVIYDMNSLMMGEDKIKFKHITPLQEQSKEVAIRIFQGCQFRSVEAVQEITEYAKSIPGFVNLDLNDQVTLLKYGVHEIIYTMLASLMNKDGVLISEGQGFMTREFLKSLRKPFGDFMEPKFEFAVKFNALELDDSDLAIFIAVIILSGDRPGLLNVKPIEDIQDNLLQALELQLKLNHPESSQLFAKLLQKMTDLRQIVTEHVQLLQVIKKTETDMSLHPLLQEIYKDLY
# Sequence of human Ephrin type-A Receptor 1 (EphA1), EPHA1 (gene 2041) (P21709 whole entry, looked up): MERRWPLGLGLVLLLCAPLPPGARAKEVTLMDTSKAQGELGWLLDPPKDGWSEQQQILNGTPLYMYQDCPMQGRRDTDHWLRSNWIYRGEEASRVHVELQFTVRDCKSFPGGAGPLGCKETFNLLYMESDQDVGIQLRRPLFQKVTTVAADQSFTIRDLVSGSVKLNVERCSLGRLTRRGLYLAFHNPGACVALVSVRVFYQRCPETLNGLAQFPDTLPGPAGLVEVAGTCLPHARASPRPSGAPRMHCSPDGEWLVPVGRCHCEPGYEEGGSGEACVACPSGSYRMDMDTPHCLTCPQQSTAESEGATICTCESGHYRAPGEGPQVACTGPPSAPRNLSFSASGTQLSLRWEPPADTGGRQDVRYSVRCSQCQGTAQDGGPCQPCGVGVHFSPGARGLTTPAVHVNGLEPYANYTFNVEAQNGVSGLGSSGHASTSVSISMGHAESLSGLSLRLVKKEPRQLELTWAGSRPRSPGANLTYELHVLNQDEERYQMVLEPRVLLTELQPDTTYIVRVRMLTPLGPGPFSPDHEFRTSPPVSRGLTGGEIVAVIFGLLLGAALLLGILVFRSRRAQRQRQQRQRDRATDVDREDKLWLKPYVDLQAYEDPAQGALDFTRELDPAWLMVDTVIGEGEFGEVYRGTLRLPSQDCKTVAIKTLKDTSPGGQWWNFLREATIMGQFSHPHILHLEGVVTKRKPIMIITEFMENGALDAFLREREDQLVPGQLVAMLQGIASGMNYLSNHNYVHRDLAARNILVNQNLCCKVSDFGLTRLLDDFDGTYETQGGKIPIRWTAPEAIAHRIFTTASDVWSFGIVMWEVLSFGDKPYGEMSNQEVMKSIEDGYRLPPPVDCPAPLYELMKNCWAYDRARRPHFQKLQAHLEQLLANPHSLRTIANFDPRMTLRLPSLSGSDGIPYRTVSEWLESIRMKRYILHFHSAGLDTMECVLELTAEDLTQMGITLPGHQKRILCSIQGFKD
# Sequence of human Phosphodiesterase 10 (PDE10), PDE10A (gene 10846) (Q9Y233 whole entry, looked up): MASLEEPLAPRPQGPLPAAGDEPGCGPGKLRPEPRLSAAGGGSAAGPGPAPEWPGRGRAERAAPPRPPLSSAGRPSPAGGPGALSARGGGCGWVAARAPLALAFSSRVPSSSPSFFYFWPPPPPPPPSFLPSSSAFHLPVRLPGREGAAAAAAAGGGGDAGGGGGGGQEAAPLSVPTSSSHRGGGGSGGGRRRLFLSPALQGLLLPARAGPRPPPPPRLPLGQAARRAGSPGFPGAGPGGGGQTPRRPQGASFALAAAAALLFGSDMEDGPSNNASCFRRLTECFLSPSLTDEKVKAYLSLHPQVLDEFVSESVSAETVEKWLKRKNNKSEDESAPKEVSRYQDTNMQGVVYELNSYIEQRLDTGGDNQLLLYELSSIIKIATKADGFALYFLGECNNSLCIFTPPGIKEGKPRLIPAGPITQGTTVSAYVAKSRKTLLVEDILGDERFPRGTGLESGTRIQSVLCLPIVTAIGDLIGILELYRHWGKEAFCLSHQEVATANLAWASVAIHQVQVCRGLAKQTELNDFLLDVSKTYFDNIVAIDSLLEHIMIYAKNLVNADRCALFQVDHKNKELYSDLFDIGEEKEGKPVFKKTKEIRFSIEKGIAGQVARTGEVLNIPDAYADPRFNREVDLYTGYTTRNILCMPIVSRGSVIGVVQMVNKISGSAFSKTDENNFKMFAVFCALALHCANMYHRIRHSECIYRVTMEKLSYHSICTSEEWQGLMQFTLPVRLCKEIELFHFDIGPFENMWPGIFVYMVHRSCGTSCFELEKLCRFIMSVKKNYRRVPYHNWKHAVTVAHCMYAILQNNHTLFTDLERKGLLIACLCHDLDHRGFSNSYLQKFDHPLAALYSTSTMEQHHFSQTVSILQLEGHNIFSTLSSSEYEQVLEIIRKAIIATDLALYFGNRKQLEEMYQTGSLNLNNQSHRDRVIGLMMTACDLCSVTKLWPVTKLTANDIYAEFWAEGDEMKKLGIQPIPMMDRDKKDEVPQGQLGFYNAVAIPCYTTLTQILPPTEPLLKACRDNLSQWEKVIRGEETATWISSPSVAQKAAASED
# Sequence of human Peripheral-type Benzodiazepine Receptor (PBR), TSPO (gene 706) (P30536 whole entry, looked up): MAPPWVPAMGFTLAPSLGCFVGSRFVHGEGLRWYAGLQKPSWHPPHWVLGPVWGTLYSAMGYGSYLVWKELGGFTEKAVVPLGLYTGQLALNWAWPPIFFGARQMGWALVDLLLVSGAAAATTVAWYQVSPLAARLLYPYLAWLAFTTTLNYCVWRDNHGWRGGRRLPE
# Sequence of Bile acid receptor (Homo sapiens) (Q96RI1 whole entry, looked up, the tested form may be a part): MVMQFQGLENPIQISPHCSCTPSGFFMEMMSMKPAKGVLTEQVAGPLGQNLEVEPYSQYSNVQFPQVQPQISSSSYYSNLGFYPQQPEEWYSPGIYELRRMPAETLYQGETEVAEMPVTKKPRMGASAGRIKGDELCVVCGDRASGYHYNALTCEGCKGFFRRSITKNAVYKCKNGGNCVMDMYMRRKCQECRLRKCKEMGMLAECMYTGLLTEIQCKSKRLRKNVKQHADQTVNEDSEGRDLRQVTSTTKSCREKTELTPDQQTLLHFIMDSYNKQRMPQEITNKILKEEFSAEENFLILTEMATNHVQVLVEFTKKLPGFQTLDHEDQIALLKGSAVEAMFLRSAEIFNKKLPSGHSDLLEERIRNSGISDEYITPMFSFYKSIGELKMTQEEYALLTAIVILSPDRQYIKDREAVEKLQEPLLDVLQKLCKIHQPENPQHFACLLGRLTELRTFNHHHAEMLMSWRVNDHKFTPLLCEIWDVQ
# Sequence of rat Peripheral-type Benzodiazepine Receptor (PBR), Tspo (gene 24230) (P16257 whole entry, looked up): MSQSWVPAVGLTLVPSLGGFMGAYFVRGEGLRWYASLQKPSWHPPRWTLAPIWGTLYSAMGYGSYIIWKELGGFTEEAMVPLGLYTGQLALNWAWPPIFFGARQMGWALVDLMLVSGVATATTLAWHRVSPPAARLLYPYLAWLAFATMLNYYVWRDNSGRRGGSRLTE
compound,measurement,setting,value
CCc1cccc(C)c1N(C(=O)CCl)[C@@H](C)COC,AC50,[1],2.89 µM (active)
same,AC50,[2],4.35 µM (active)
same,outcome,[3],inactive
c1ccc(P(c2ccccc2)c2ccccc2)cc1,AC50,[3],14.9 µM (active)
Cc1ncc(C[n+]2csc(CCO)c2C)c(N)n1,outcome,[4],inactive
same,outcome,[5],inactive
Nc1ccc(-c2ccc(N)c(N)c2)cc1N,AC50,[5],6.79 µM (active)
CC(C)(C)C(O)C(Oc1ccc(-c2ccccc2)cc1)n1cncn1 (stereo not drawn),outcome,[6],inactive
same,outcome,[1],inactive
same,AC50,[7],0.0464 µM (active)
same,outcome,[8],inactive
same,AC50,[9],0.0566 µM (active)
same,outcome,[10],inactive
same,outcome,[11],inactive
same,outcome,[12],inactive
O=C(O)CCCc1ccc(N(CCCl)CCCl)cc1,outcome,[4],inactive
SCc1ccco1,outcome,[6],inactive
Oc1ccc(Cl)cc1,AC50,[1],12.3 µM (active)
CCCCCCCCCCCCCCCC[N+](C)(C)C,AC50,[1],12.3 µM (active)
same,AC50,[13],10.2 µM (active)
same,AC50,[14],10.2 µM (active)
same,outcome,[15],inactive
same,outcome,[16],inactive
same,AC50,[17],100 µM (active)
O=C=Nc1ccccc1,AC50,[8],0.499 µM (active)
same,outcome,[9],inactive
same,outcome,[13],inactive
CC1CCCC1.[C-]#[O+].[C-]#[O+].[C-]#[O+].[Mn],outcome,[13],inactive
O=C1Nc2ccc(Cl)cc2C(c2ccccc2)=NC1O (stereo not drawn),outcome,[18],inactive
same,outcome,[19],inactive
same,outcome,[14],inactive
same,outcome,[15],inactive
C=CC(=O)OC,outcome,[5],inactive
Cc1ccc(OP(=O)(Oc2ccc(C)cc2)Oc2ccc(C)cc2)cc1 (tested in a mixture with another compound),AC50,[1],1.12 µM (active) and 1.76 µM (active)
same,AC50,[2],150 nM (active) and 5.34 µM (active)
same,outcome,[7],inactive
same,outcome,[8],inactive
same,outcome,[9],inactive
same,outcome,[10],inactive
same,outcome,[11],inactive
same,outcome,[12],inactive
same,outcome,[14],inactive
same,outcome,[15],inactive
same,AC50,[20],2.6 µM (active)
COc1cc(OC)nc(Oc2cccc(Oc3nc(OC)cc(OC)n3)c2C(=O)O)n1,outcome,[6],inactive
same,outcome,[3],inactive
same,outcome,[18],inactive
same,outcome,[19],inactive
same,outcome,[13],inactive
BrCBr,outcome,[4],inactive
N#CCCCCC#N,outcome,[4],inactive
same,outcome,[5],inactive
same,outcome,[18],inactive
same,outcome,[19],inactive
same,outcome,[17],inactive
CN(C)N,outcome,[6],inactive
same,outcome,[17],inactive
CC(C)(O)C#N,outcome,[19],inactive
same,outcome,[13],inactive
CCOP(O)OCC,outcome,[17],inactive
CNC(=N[N+](=O)[O-])NCC1CCOC1 (stereo not drawn),outcome,[19],inactive
same,outcome,[16],inactive
Oc1cc(Cl)ccc1Cl,outcome,[7],inactive
same,outcome,[8],inactive
same,AC50,[9],25.8 µM (active)
same,outcome,[10],inactive
same,outcome,[11],inactive
same,outcome,[12],inactive
O=c1[nH]c(Cl)c(Cl)cc1Cl,outcome,[6],inactive
CC(C)c1ccc(O)cc1,outcome,[13],inactive
Nc1ccc(Cl)c(Cl)c1,outcome,[8],inactive
same,AC50,[9],33.3 µM (active)
same,AC50,[13],2.18 µM (active)
same,outcome,[16],inactive
same,outcome,[17],inactive
Nc1ccccc1C(=O)Oc1ccc2ccccc2c1,outcome,[6],inactive
CCC(C)c1cc(C(C)(C)C)cc(-n2nc3ccccc3n2)c1O (stereo not drawn),outcome,[6],inactive
CC(=O)/C=C/c1ccccc1,outcome,[4],inactive
C=CC(=O)OCC(CC)CCCC (stereo not drawn),outcome,[13],inactive
same,outcome,[20],inactive
Clc1ccc(-c2ccccc2)cc1,outcome,[5],inactive
O=CNC(N1CCN(C(NC=O)C(Cl)(Cl)Cl)CC1)C(Cl)(Cl)Cl (stereo not drawn),AC50,[7],50 µM (active)
same,outcome,[8],inactive
same,outcome,[9],inactive
same,outcome,[10],inactive
same,outcome,[11],inactive
same,outcome,[12],inactive
same,outcome,[14],inactive
same,outcome,[15],inactive
COC(=O)COc1ccc(Cl)cc1Cl,AC50,[1],14.9 µM (active)
CC(C)COP(=O)(OCC(C)C)OCC(C)C,AC50,[1],25 µM (active)
same,AC50,[2],19.2 µM (active)
same,outcome,[20],inactive
